Consider 40 molecules from PubChem BioAssay (Tox21).

SMILES strings stand for the structures. Activity calls are given as the source filed them. Where a call stands in place of a potency, no number is given. Calls come from the whole dose curve; as a rule, active = well fitted activation curve with a large enough effect in the repeat runs; inconclusive = weak or mixed curves; inactive = flat fitted curve, though single readings scatter.

This assay is described as follows: Caspase-3/7 induction in CHO-K1 cells by small molecules, qHTS assay (AID 1346980). Note: nearly all actives have a fitted effect of over 15% in size. The following applies: CHO-K1 caspase-3/7 induction, Caspase-Glo luminescence, 17 h; series mostly up to 92.4 µM. The source says: National Center for Advancing Translational Sciences [NCATS]
NIH Chemical Genomics Center [NCGC]
U.S. Environmental Protection Agency [EPA]
National Institutes of Environmental Health Sciences [NIEHS]
National Toxicology Program [NTP]
Apoptosis is a process of programmed cell death and plays a central role in the development of multicellular organisms. It is a highly regulated process and induces cell death by activating caspases, which are the members of cysteine aspartic acid-specific protease (caspase) family. Caspases involved in apoptosis are classified by their mechanism of action as initiator caspases (caspase-2, -8, -9 and -10) and executioner caspases (caspase-3, -6, and -7). Inhibition of apoptosis results in number of cancers, autoimmune diseases, inflammatory diseases and viral infection. To identify small molecule compounds that induce apoptosis, a homogeneous, luminescent Caspase-Glo 3/7 assay was used. Wild type CHO-K1 cells were used to screen Tox21 libraries for identifying caspase-3/7 activity inducers.
CHO-K1 cells were dispensed at 1,500 per well in 5uL of culture medium into white solid bottom 1536-well plates (Corning Life Sciences, Corning, NY) using a Multidrop Combi (Thermo Scientific, Waltham, MA) dispenser. The assay plates were incubated at 37 C and 5% CO2 for 5hr, and then 23nL of compounds dissolved in DMSO and positive control were transferred using a Pintool station (Wako, San Diego, CA). The assay plates were incubated at 37C and 5% CO2 for 17hr. For caspase-3/7 activity read, 4uL of Caspase-Glo 3/7 reagent (Promega Corporation, Madison, WI) was added to each well of the assay plates using Flying Reagent Dispenser (FRD, Aurora Discovery, San Diego, CA) and incubated the assay plates at room temperature for 30min. The luminescence signal was quantified using a ViewLux plate reader (Perkin Elmer, Shelton, CT).
(In general: Quantitative high-throughput screening tests each substance at several concentrations.)
As to `CC(C)CCOC(=O)/C=C/c1ccccc1`, the Potency result was “inactive”.

Take `CCCCCCCCCCCCCCCC[N+](C)(C)CC`: the Potency result was “inactive”.

In the case of `CCC(C)[O-].CCC(C)[O-].CCOC(=O)/C=C(/C)[O-].[Al+3]`, the Potency result was “inactive”.

With `OC/C=C/CO`, the Potency result is “inactive”.

As for `COc1cc(C)ccc1O`, the Potency result is “inactive”.

Turning to `CC(=O)c1ccc(C(C)=O)cc1`, the Potency result was “inactive”.

Take `O=C1C(c2[nH]c3ccc(S(=O)(=O)O)cc3c2O)=Nc2ccc(S(=O)(=O)O)cc21`: the Potency result was “inactive”.

`CN1CCC[C@@H]1CCO[C@](C)(c1ccccc1)c1ccc(Cl)cc1`: the Potency entry was “inactive”.

As to `O=c1[nH]c(=O)n([C@H]2C[C@H](O)[C@@H](CO)O2)cc1F`, the Potency result was “inactive”.

On to `Oc1cc(Cl)cc(Cl)c1Cl`, for which the Potency entry was “inactive”.

On to `C=CC(C)(CCC=C(C)C)OC=O` (stereo not given), for which the Potency entry is “inactive”.

For `CCCCCCCCCCCCOCCOCCOCCOCCOCCOCCOCCOCCOCCO`, the Potency entry was “inactive”.

Take `COC(=O)Nc1nc2ccc(C(=O)c3ccccc3)cc2[nH]1`: the Potency entry is “inactive”.

Regarding `OCC(F)(F)F`, the Potency result is “inactive”.

Take `CCCCCc1ccc(Cl)cc1`: the Potency result is “inactive”.

For `O=c1c(O)c(-c2ccc(O)cc2O)oc2cc(O)cc(O)c12`, the Potency result was “inactive”.

Turning to `CC1(C)CCC[C@]2(C)[C@H]3CC(=O)O[C@]3(C)CC[C@@H]12`, the Potency result was “inactive”.

As to `CC[C@H](C)COC(=O)/C=C/c1ccc(N=Cc2ccc(OC)cc2)cc1`, the Potency entry was “inactive”.

As for `Cc1c(C)c2c(c(C)c1O)CC[C@@](C)(CCC[C@H](C)CCC[C@H](C)CCCC(C)C)O2`, the Potency result is “inactive”.

With `CCOC(=O)c1ccc(C2CCC(NC[C@H](O)COc3ccc(O)c(NS(C)(=O)=O)c3)CC2)cc1` (stereo not given in full), the Potency result is “inactive”.

Regarding `O=[N+]([O-])c1ccc(F)c(Cl)c1`, the Potency result was “inactive”.

For the molecule `C#C[C@]1(OC(C)=O)CC[C@H]2[C@@H]3CCC4=C/C(=N/O)CC[C@@H]4[C@H]3CC[C@@]21CC`, the Potency result was “inactive”.

On to `Cc1c(C)c([N+](=O)[O-])c(C(C)(C)C)c([N+](=O)[O-])c1C`, for which the Potency result is “inactive”.

As for `[Cu+]`, the Potency entry was “inactive”.

Take `CN1CCCCC1CCN1c2ccccc2Sc2ccc(S(C)=O)cc21` (stereo not given): the Potency result is “inactive”.

Turning to `NC(=S)NC(N)=S`, the Potency entry was “inactive”.

`CCN1C(=O)c2ccccc2C1Nc1ccc(OCCN2CCCCC2)cc1` (stereo not given): the Potency entry is “inactive”.

For `COC(=O)C1=C(C)NC(C)=C(C(=O)OCCN2CCN(C(c3ccccc3)c3ccccc3)CC2)C1c1cccc([N+](=O)[O-])c1` (stereo not given), the Potency entry is “inactive”.

As to `CC(C)CCCCCOC(=O)CCS`, the Potency entry is “inactive”.

As to `CCCCCCCC/C=C\CCCCCCCCN`, the Potency entry is “inactive”.

Regarding `CCn1c2ccccc2c2cc([N+](=O)[O-])ccc21`, the Potency entry is “inactive”.

Take `O=S(=O)(O)c1ccccc1/C=C/c1ccc(-c2ccc(/C=C/c3ccccc3S(=O)(=O)O)cc2)cc1`: the Potency entry is “inactive”.

For `S=c1nccc[nH]1`, the Potency result is “inactive”.

Turning to `Nc1ccc(C(=O)O)c(O)c1`, the Potency result was “inactive”.

Regarding `CC(C)=CCC1=C(O)c2ccccc2C(=O)C1=O`, the Potency entry is “inactive”.

Take `O=C1CCc2ccc(OCCCCN3CCN(c4cccc(Cl)c4Cl)CC3)cc2N1`: the Potency result is “inactive”.

Consider `C#C[C@]1(OC(C)=O)CC[C@H]2[C@@H]3CCC4=C[C@@H](OC(C)=O)CC[C@@H]4[C@H]3CC[C@@]21C`, for which the Potency entry is “inactive”.

Regarding `OC1CCC(C2CCCCC2)CC1` (stereo not given), the Potency result was “inactive”.

On to `O=C(O)O`, for which the caspase-3/7 activation was 0.298% [at 8.39 µM] (inactive).

For the molecule `C[C@@H](O)[C@H](N)C(=O)O`, the caspase-3/7 activation was -0.26% [at 19 µM] (inactive).
